A selection: hits, their analogues and other compounds. The true share with any hit is near 1.1%.
USP7 inh: inhibitors of human USP7 deubiquitinase; inhibition, % at 20 µM; purified USP7, Ub-rhodamine cleavage fluorescence; hit rate 0.3% among 47,000
UCHL1 inh: inhibitors of human UCHL1 deubiquitinase; Ubiquitin carboxyl-terminal hydrolase isozyme L1 (Homo sapiens), P09936; purified UCHL1, Ub-rhodamine cleavage fluorescence; inhibition, % at 20 µM; hit rate 0.2% among 47,000; AID 1645859, 2021
OTUD3 block: inhibitors of human OTUD3 deubiquitinase; purified OTUD3, Ub-rhodamine fluorescence, 2 h; inhibition, % at 25 µM; hit rate 0.7% among 47,000; AID 1645858, 2021
Target sequence (Q5T2D3 whole entry, looked up): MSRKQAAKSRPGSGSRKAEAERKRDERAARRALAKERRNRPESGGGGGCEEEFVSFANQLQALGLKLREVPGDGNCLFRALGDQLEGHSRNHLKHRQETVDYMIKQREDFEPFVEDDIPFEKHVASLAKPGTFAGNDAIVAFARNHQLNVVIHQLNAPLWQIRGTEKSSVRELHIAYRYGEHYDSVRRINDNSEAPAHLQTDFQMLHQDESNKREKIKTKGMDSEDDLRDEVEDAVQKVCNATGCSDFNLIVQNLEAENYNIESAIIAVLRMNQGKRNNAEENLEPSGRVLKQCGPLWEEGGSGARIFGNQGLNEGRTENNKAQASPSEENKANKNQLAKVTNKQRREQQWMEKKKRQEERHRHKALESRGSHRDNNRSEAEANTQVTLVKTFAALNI
A number is an active result; n = inactive. Rule as the data show it: active = inhibition above about 30%; inactive = the rest.

SMILES	USP7 inh	UCHL1 inh	OTUD3 block
COc1ccc(C(=O)CN2C(=O)COc3cc(C(=O)N4CCN(C(C)C)CC4)ccc32)cc1	n	n	n
O=C1CC(c2ccco2)Cc2[nH]c(=O)c(-c3nc(-c4ccc(Cl)cc4)cs3)cc21 (stereo not given)	41	n	38
O=C(Nc1cccnc1)C1CC2(CCN(C(=O)CO)CC2)c2ccccc21 (stereo not given)	n	n	n
CCOc1ccc(NC(=O)Cn2c(=O)n(CCCCCC(=O)NCc3ccc(F)cc3)c(=O)c3sccc32)cc1	n	n	32
COC(=O)c1ccc(Nc2c(C#N)cnc3ccc(Cl)cc23)cc1	n	n	n
CCC(C)NC(=O)Cn1c(=O)n(-c2ccccc2)c(=O)c2ccc(C(=O)NCc3ccco3)cc21 (stereo not given)	n	n	32
COc1ccccc1-c1noc(CCCC(=O)Nc2ccc(F)cc2)n1	n	n	n
CN(C(=O)c1cccs1)c1nc2c(s1)CCc1occc1-2	n	n	n
Cc1ccc(NC(=O)Nc2ccc(C)n(CC(=O)Nc3cc(C)ccc3C)c2=O)cc1	n	n	46
Cc1ncncc1C(=O)N1CCCC(c2ncc(Cc3cccc(F)c3)o2)C1 (stereo not given)	n	n	n
COCCCn1c(C(=O)N(Cc2ccccc2)Cc2ccccc2)cc2c(=O)n3ccccc3nc21	n	n	n
O=C(Cn1c(=O)n(Cc2ccccc2)c(=O)c2ncccc21)NCc1ccccc1Cl	33	n	n
Cc1cc(C)c(NC(=O)Cn2c(=O)n(CCC(=O)NCc3ccc4c(c3)OCO4)c(=O)c3sccc32)c(C)c1	30	n	34
O=C(COC(=O)CC1CCCCC1)Nc1cccc(S(=O)(=O)N2CCCCC2)c1	n	n	n
Cc1ccc2[nH]cc(S(=O)(=O)c3cc(F)cc(F)c3)c(=O)c2c1	36	n	n
Cc1c(C(=O)N(C)c2nc3c(s2)CCc2occc2-3)oc2ccccc12	n	n	36
CNc1nc2c(c(=O)n1C)CN(C(=O)Nc1ccc(C(C)(C)C)cc1)CC2	n	n	n
COC(=O)CN1C(c2cc(OC)c(OC)c(OC)c2)=Nc2ccc(Cl)cc2C1c1ccccc1 (stereo not given)	n	n	n
Cc1ccc2[nH]cc(S(=O)(=O)c3ccc(C)c(F)c3)c(=O)c2c1	n	n	n
CCOC(=O)c1c(-c2ccc(C)o2)csc1NC(=O)COC(=O)c1cc(=O)[nH]c2ccccc12	n	n	n
CNc1nc2c(c(=O)n1C)CN(C(=O)Nc1cccc3ccccc13)CC2	n	n	59
Cc1ccc(NC(=O)Nc2ccc(C)n(CC(=O)Nc3cccc(C)c3)c2=O)cc1	31	n	n
Cc1cccc(N2C(=O)CN(S(C)(=O)=O)CC2(C)C(=O)NC2CCCCCC2)c1C (stereo not given)	n	n	n
Cc1ncncc1C(=O)N1CCCC(C)(c2ncc(Cc3cccc(F)c3)o2)C1 (stereo not given)	n	n	82
COC(=O)N1CCn2c(c(C(=O)Nc3cncc(F)c3)c3cccnc32)C1	n	n	n
SMILES	USP7 inh	UCHL1 inh	OTUD3 block
O=C(COc1nc2ccccc2nc1N1CCOCC1)Nc1cccc(S(=O)(=O)N2CCCCC2)c1	n	n	47
COc1ccc2nc(C(=O)NCc3cccc(C)c3)cn2n1	n	n	n
Cc1ccccc1Cn1cc(SCC(=O)Nc2ccc3c(c2)OCCO3)c2ccccc21	n	n	n
CCn1cc2c(n1)c(=O)n(Cc1ccccc1)c(=O)n2CC(=O)Nc1ccc(C)cc1C	30	n	n
Cc1cn(C)c(C2CCCN(C(=O)c3cc(C)nc4onc(C)c34)C2)n1 (stereo not given)	n	n	n
Cc1ccc(NC(=O)Nc2ccc(C)n(CC(=O)Nc3ccc(C)cc3C)c2=O)cc1	37	n	74
O=S(=O)(c1ccc(-c2ccco2)cc1)C1CCN(Cc2cccnc2)CC1	n	n	n
Cn1c(-c2nnc(SCC(=O)NCCc3ccccc3)o2)cc2ccccc21	n	n	n
COc1ccc(-c2csc(-c3cc4c([nH]c3=O)CC(c3ccco3)CC4=O)n2)cc1 (stereo not given)	n	n	n
CCCCNC(=O)CSc1nnc(-c2cc3ccccc3n2C)o1	n	n	31
CCCCCC1OC(=O)c2c(C)cccc2Oc2ccc(O)c(C=O)c2/C=C/C1O (stereo not given)	n	41	45
O=C(NCc1ccccc1)c1ccc(-c2cncnc2)nc1	n	n	n
CCc1ccc(NC(=O)CSc2nc(-c3ccccc3C)nc3cc(=O)[nH]n23)cc1	n	n	n
O=C(c1ccc2occc2c1)N1CCC(S(=O)(=O)c2ccc(-c3ccco3)cc2)CC1	52	52	n
Cc1cc(C)c(NC(=O)Cn2c(=O)n(Cc3ccccc3)c(=O)c3nn(C)cc32)c(C)c1	n	n	44
Cn1cc2c(n1)c(=O)n(Cc1ccc(F)cc1)c(=O)n2CC(=O)NCc1ccccc1	n	n	n
O=C(CCCn1c(=O)c2sccc2n(CC(=O)NCCC2=CCCCC2)c1=O)NCc1ccc2c(c1)OCO2	n	n	n
COc1ccc(-c2nn(-c3ccccc3)cc2/C=C/C(=O)Nc2ccc(C(C)=O)cc2)cc1OC	n	n	47
Cc1cccc(NC(=O)Nc2ccc(C)n(CC(=O)Nc3ccc(C)c(C)c3)c2=O)c1	n	n	n
COc1ccc(C(=O)/C=C\c2cn(CCC(=O)O)nc2-c2ccc(OC)c(OC)c2)cc1	n	n	n
CCn1c(=O)c2nscc2n(CC(=O)Nc2ccc(C)cc2Cl)c1=O	n	n	n
O=C(CC(C(=O)Nc1ccccc1)C(=O)c1ccccc1)NCCc1ccc(F)cc1 (stereo not given)	n	n	n
CCCCCC1OC(=O)c2c(C)cccc2Oc2ccc(O)c(CO)c2/C=C/C1O (stereo not given)	n	n	n
CC1NC(=O)C(CC(N)=O)NC(=O)C(C(C)O)NC(=O)C(C(C)C)NC(=O)C(C(C)C)NC(=O)C(NC(=O)CC(O)CCCCCCCCCCCCN=C(N)N)C(C)OC1=O (stereo not given)	n	n	83
Clc1ccc(Nc2nc(SCc3ccccc3)nc3nc(N4CCOCC4)ncc23)cc1	n	n	n
SMILES	USP7 inh	UCHL1 inh	OTUD3 block
O=C(O)CNC(=O)c1cnc2n1CC(c1cccc(C(F)(F)F)c1)CC2 (stereo not given)	n	n	n
Cc1cccc(NC(=O)Nc2ccc(C)n(CC(=O)Nc3ccccc3)c2=O)c1	n	n	n
Cc1ccc(CNC(=O)CCCCCn2c(=O)c3sccc3n(CC(=O)c3ccc(Cl)cc3)c2=O)cc1	n	n	n
CC(C)C[C@H](NC(=O)c1ccc2nc(-n3cccc3)sc2c1)C(=O)NCc1ccco1	n	n	n
O=C(Cc1ccc(-n2c(=O)c3ccccc3n(CC(=O)Nc3ccc(Cl)cc3Cl)c2=O)cc1)NCc1ccco1	n	n	n
Cc1ccccc1C(=O)NCCn1cc(SCC(=O)Nc2ccc3c(c2)OCCO3)c2ccccc21	n	n	44
CCC(=O)N1c2ncnn2C(c2ccccc2OC)CC1c1ccc(C)cc1 (stereo not given)	n	n	n
O=C(Cn1c(=O)n(Cc2ccncc2)c(=O)c2ncccc21)Nc1ccccc1	n	n	n
Cc1ccc(NC(=O)CN2c3ccccc3S(=O)(=O)c3ccccc32)c(C)c1	n	n	n
